Measured values: PubChem BioAssay AID1745856 (National Center for Advancing Translational Sciences (NCATS), 2022)
Screen size: about 120,000 compounds; about 270 (0.23%) were called active. Inconclusive results (about 5%) are left out. The list comes from a sample in which actives are over-represented; it also holds similar structures and randomly drawn compounds. Values without a mark were called inactive. The call rests on the fitted dose curve.

Assay: Primary qHTS Assay for Foot and Mouth Disease Virus Antivirals against NCGC Sytravon and CBC Compound Libraries: Firefly Luciferase Signal; further: nearly all actives have a fitted effect of over 60% in size
Settings: FMDV antiviral cell assay; series mostly up to 57.5 µM; activity change, negative = inhibition: at the top concentration
On the % scale 0 is the no-effect control and ±100 the full control effect; potency means the concentration at half of the fitted maximal effect.

| Structure (SMILES) | activity change, negative = inhibition [%] | Potency |
| --- | --- | --- |
| O=C(O)c1c(F)c(F)c(F)c(F)c1-c1ccccc1 | -7.11 |  |
| COC1CC(OC2CCC3(C=O)[C@H]4CCC5(C)C(C6=CC(=O)OC6)CCC5(O)[C@@H]4CCC3(O)C2)OC(C)C1O (stereo partly drawn) |  | 0.282 µM (active) |
| Cc1cc(C(F)(F)F)nn1Cc1nc2c3c4c(sc3ncn2n1)CCC4 | -9.93 |  |
| COC(=O)c1cccc(N=Cc2cc(Cl)ccc2O)c1 | 0 |  |
| CCS(=O)(=O)N1CCc2cc(C(=O)CSc3ccc(Cl)cc3)ccc21 | -47.5 |  |
| CCOC(=O)c1cc(NCc2c(Cl)cccc2Cl)ccc1N1CCOCC1 | 19.6 |  |
| Cc1cccc(NC(=O)c2cc3cc(Br)ccc3oc2=O)c1 | 16.6 |  |
| Cc1cc(=O)oc2cc(OCC(=O)Nc3ccc(S(=O)(=O)N4CCOCC4)cc3)ccc12 | -5.69 |  |
| CCOC(=O)C1=C(C)NC(=O)NC1c1ccc(C(=O)OC)cc1 (stereo not drawn) | 48.5 |  |
| COc1c(C)cccc1C(=O)Nc1cccc2ncccc12 | 9.76 |  |
| COC(=O)CCCn1c(C)cc(C(=O)COC(=O)c2nccnc2N)c1C | 155 |  |
| CC(Sc1nc2ccccc2n1C)C(=O)NCc1ccc2c(c1)OCO2 (stereo not drawn) | 13 |  |
| CCC(CC)NC(=O)COC(=O)c1ccc(C)c(C)c1 | -0.24 |  |
| Cc1ccc(C(=O)NC2CCSC2=O)cc1C (stereo not drawn) | 0 |  |
| Cc1ccc(NC(=O)C(Sc2ccccc2)c2ccccc2)cc1C (stereo not drawn) | 52.1 |  |
| CCOC(=O)CSCc1cccc(Cl)c1 | 13.3 |  |
| COc1ccc(C(=O)COC(=O)Cc2c(Cl)cccc2Cl)c(OC)c1 | 11.5 |  |
| Cc1nc2cc(NC(C)C(=O)Nc3cccc(Cl)c3Cl)ccc2o1 (stereo not drawn) | 22 |  |
| O=C(OCc1ccc(Cl)cc1Cl)c1c(F)cccc1F | 29.2 |  |
| COc1cc(NC(=O)C2CCCN2C(=O)C23CC4CC(CC(C4)C2)C3)c(OC)cc1Cl (stereo not drawn) | -13.5 |  |
| COc1ccc(-c2cc(C(=O)N3CCN(CC(=O)N4CCOCC4)CC3)c3ccccc3n2)cc1 | 191 |  |
| Cc1cccc(N(C)C(=O)Cn2nc(Cc3cccnc3)c3ccccc3c2=O)c1 | -0.531 |  |
| CCCCCNC(=O)N(C)Cc1ccc(C(=O)OC)cc1 | 21 |  |

| Structure (SMILES) | activity change, negative = inhibition [%] | Potency |
| --- | --- | --- |
| CCCCC(CC)CNc1ncnc2sccc12 (stereo not drawn) |  | 8.91 µM (active) |
| CCOc1ccc(N(Cc2ccccc2)C(=O)c2nc(SCC)ncc2Cl)cc1 | 0 |  |
| Cc1cc(-c2ccc(C)c(S(=O)(=O)N3c4ccccc4CC3C)c2)on1 (stereo not drawn) |  | 14.1 µM (active) |
| CCn1nc(C(=O)Nc2nnc(Cc3ccccc3)s2)c2ccccc2c1=O | 15.9 |  |
| CCCNC(=O)NCc1nc(-c2ccc(OC)cc2)oc1C | 79.5 |  |
| O=C(CSc1nc2ncccc2c(=O)n1-c1ccccc1)NC(=O)NC1CC1 | -8.22 |  |
| Cc1nc(-c2ccc(F)cc2)sc1C(=O)N[C@H](C(=O)O)C(C)C | 23.3 |  |
| C(=N\N=C(c1ccccc1)c1ccccc1)/c1c[nH]c2ccccc12 | 0 |  |
| Cc1ccc(C)c(COC(=O)c2ccc3c(c2)NC(=O)CS3)c1 | 9.18 |  |
| CC(C)CNC(=O)COC(=O)Cc1nn(C)c(=O)c2ccccc12 | 3.32 |  |
| Cn1cc2c(C(F)(F)F)cc(=O)n(CCC(=O)O)c2n1 | 6.41 |  |
| Cc1cnc(NC(=O)c2nc(C)n(-c3ccc(F)cc3)n2)s1 | 180 |  |
| CCN(CC)C(=O)Oc1ccc2c(C)c(-c3ccccc3)c(=O)oc2c1 | 0 |  |
| O=S(=O)(c1ccc(Sc2nnnn2C2CCCC2)nc1)N1CCOCC1 | -10.7 |  |
| O=C(Nc1cccc(I)c1)c1ccc2c3c(cccc13)CC2 | 81.5 |  |
| Cc1ccc(CCNC(=O)c2noc(C)c2Cn2nc(C)cc2C)cc1 | 0.415 |  |
| COc1ccc(-c2csc(Nc3cccc(C)n3)n2)cc1OC | 198 |  |
| CCC1CCCCN1S(=O)(=O)c1ccc(NC(=O)c2cc(-c3ccc(OC)cc3)on2)cc1 (stereo not drawn) | 18.9 |  |
| Cc1ccc(-c2cc(C(=O)N3CCCCCC3)c3ccccc3n2)o1 | 31.5 |  |
| CCCc1cc(=O)oc2c(C)c(OCC(=O)OC(C)C)ccc12 | 9.01 |  |
| CCCn1c(NC(=O)c2oc3ccc(OC)cc3c2C)nc2ccccc21 | 6.06 |  |
| CCc1cccc(CC)c1NC(=O)CC(C)(C(=O)O)c1ccccc1 (stereo not drawn) | -1.95 |  |
| Cc1nn(CC(=O)NC(C)(C)C)c(C)c1S(=O)(=O)N1CCCC(C(=O)N2CCOCC2)C1 (stereo not drawn) | -2.97 |  |

| Structure (SMILES) | activity change, negative = inhibition [%] | Potency |
| --- | --- | --- |
| CCN(C(=O)CSc1nc(-c2ccccc2Cl)nc2cc(=O)[nH]n12)c1ccccc1 | 42.8 |  |
| COc1ccc(C(=O)Nc2c(NCC3CCCCC3)c3ccccc3oc2=O)cc1OC | -1.4 |  |
| Cc1ccsc1CNC(=O)CCc1ccc(F)c(F)c1 | 58.8 |  |
| CC1CCCCN1C(=O)CSc1nc2ccccc2n1CCC#N (stereo not drawn) | 4.75 |  |
| CC1CCn2c(nc3cc(C(=O)N4CCN(c5ccccc5)CC4)ccc32)C1 (stereo not drawn) | 102 |  |
| CC(C)C(C#CC(O)(c1ccccc1)c1ccccc1)N(C)C (stereo not drawn) | 0.778 |  |
| CC1CCN(C(=O)c2cccnc2-c2nc3ccccc3s2)CC1 | -0.889 |  |
| COc1ccc(-c2noc(-c3cccc(OCC(=O)N4CCCC4)c3)n2)cc1 | 161 |  |
| CCOc1cc(/C=C2\NC(=O)NC2=O)cc(Br)c1OCc1cccc2ccccc12 | 6.16 |  |
| Cc1cc(/C=C(/C#N)c2nc3ccccc3n2C)cc(C)c1O | 189 |  |
| Clc1ccc(CN2CCN(c3ncnc4nc[nH]c34)CC2)cc1 | 12.2 |  |
| Cc1nc2cc(NC(C)C(=O)Nc3ccccc3F)ccc2o1 (stereo not drawn) | 84.5 |  |
| COc1ccccc1NC(=O)c1cc2ccccc2cc1OCC(N)=O | 16.9 |  |
| CCCCCNC(=O)CCc1c[nH]c2ccccc12 | 1.13 |  |
| O=C(Oc1ccc(Br)cc1)c1cnccn1 | 142 |  |
| Cc1ccccc1NC(=O)Cn1cc(C(=O)c2cccs2)c2ccccc21 | 7.93 |  |
| CCOc1ccccc1OCC(=O)Nc1cccc2ncccc12 |  | 8.91 µM (active) |
| COc1ccccc1-c1nc(C#N)c(NCc2ccccc2)o1 | 0 |  |
| N#Cc1ccccc1N=Cc1ccc2ccccc2c1 | 92.7 |  |
| CCCCn1c(=O)[nH]c(=O)c2c1nc(-c1ccc(OCC#N)c(OC)c1)n2C | -6.14 |  |
| CC(Oc1ccccc1F)C(=O)Nc1c(F)cccc1F (stereo not drawn) | -5.6 |  |
| CCOc1ccc(OCC(=O)NCCc2c[nH]c3ccccc23)cc1 | 19.4 |  |
